For experiment [1], the system named is Human papillomavirus type 1a protein E7 (residues 44-93). Briefly: small molecules binding HPV E7 44-93 – biochemical, small-molecule microarray, residues 44-93, 635 nm fluorescence, primary screen (AID 1108).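 Note: E7 fragment applied at 1 µg/mL in TBST for 1 h at 4 C; score combines spot fluorescence with its signal to noise ratio.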 The settings on record: fluorescence 635 nm, higher = more signal.
Experiment [2] is described as follows: hepatitis C replication reporter changes, two-sided – Huh7 cells, luciferase reporter, HCV replication inhibitor project, primary screen (AID 1109).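 Note: huh7 hepatoma cells harbouring a luciferase neomycin HCV replicon reporter; luciferase luminescence as measure of HCV replicon replication; test concentration not given here.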 The settings on record: Huh7 HCV replicon luciferase reporter, 48 h; higher = more signal.
The target in experiment [3] is Left-right determination factor 2 (Homo sapiens) (UniProt O00292). Put plainly: small molecules binding LEFTY2 protein – biochemical, small-molecule microarray, 635 nm fluorescence scan, primary screen (AID 1110). The settings on record: higher = more signal.
The target in experiment [4] is Calmodulin-1 (Homo sapiens) (UniProt P0DP23). Put plainly: small molecules binding calmodulin-1 with EGTA – biochemical, small-molecule microarray, Cy5-labelled CALM1, profiling panel (AID 1111).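 Note: labelled calmodulin applied in Tris saline Tween buffer holding calcium plus EGTA and DTT.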 Particulars: Cy5-CALM1 binding fluorescence, higher = more signal.
Experiment [5] shares this target. Put plainly: small molecules binding Ca-loaded calmodulin-1 – biochemical, small-molecule microarray, Cy5-labelled CALM1, plus calcium, artefact control for SMM control-protein annotation, profiling panel (AID 1112).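 Note: score merges spot fluorescence with signal to noise from triplicate slides.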 The settings on record: Cy5-CALM1 binding fluorescence, higher = more signal.
Experiment [6] can be described thus: probe aWnt5a binding to arrayed compounds – biochemical, biotinylated probe, 635/667 nm fluorescence, primary screen (AID 1113).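 Note: score merges 667 nm fluorescence intensity with signal-to-noise per printed feature.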 Particulars: small-molecule microarray, higher = more signal.
Experiment [7] is described as follows: probe aShh binding to arrayed compounds – biochemical, biotinylated probe, 635/667 nm fluorescence, primary screen (AID 1114).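 Note: probe is biotin-labelled aShh protein from a stem cell growth factor screen; measures binding of labelled protein to compounds printed on the slide; score merges feature fluorescence at 667 nm with signal-to-noise.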 Particulars: small-molecule microarray, higher = more signal.
The nature of experiment [8]: probe aNog binding to arrayed compounds – biochemical, biotinylated probe, 635/667 nm fluorescence, primary screen (AID 1115).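 Note: probe is biotinylated aNog protein used at 0.15 µg/mL for 1 h at 4 C; z-score combines 667 nm fluorescence of each spot with its signal to noise.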 Particulars: small-molecule microarray, higher = more signal.
The target of experiment [9] is Torsin-1A-interacting protein 1 (Homo sapiens) (UniProt Q5JTV8). Put plainly: compound microarray binding of lysate hLAP1 – cell lysate, small-molecule microarray, COS7 lysate, 635/667 nm fluorescence, primary screen (AID 1116). Particulars: 635 nm fluorescence, higher = more signal.
The target of experiment [10] is Alpha-bungarotoxin (Bungarus multicinctus) (UniProt P60615). Briefly: compounds binding labelled alpha-BTX control protein – biochemical, small-molecule microarray, Alexa647 label, 635/667 nm fluorescence, artefact control for SMM control protein annotation, profiling panel (AID 1117). The settings on record: alpha-BTX-A647 binding fluorescence, higher = more signal.

Experiment [11] deals with Albumin (Bos taurus) (UniProt P02769). Put plainly: compounds binding labelled BSA control protein – biochemical, small-molecule microarray, Alexa647 label, 635/667 nm fluorescence, artefact control for SMM control protein annotation, profiling panel (AID 1118).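 Note: score merges 667 nm emission intensity and signal-to-noise per printed compound spot.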 The settings on record: BSA-A647 binding, fluorescence 635 nm, higher = more signal.
The nature of experiment [12]: probe aXIP binding to arrayed compounds – biochemical, NeuroSMM set, 635/667 nm fluorescence, primary screen (AID 1119).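 Note: probe is the protein aXip251-270 applied at 1 µg/mL to compound-printed slides; binding of probe to printed compounds measured as 667 nm fluorescence plus signal to noise.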 Particulars: small-molecule microarray, higher = more signal, called active from +8 up or from −8 down.
Experiment [13] in a line: probe aNOTCH3 binding on compound microarray – biochemical, small-molecule microarray, 635/667 nm fluorescence, primary screen (AID 1120).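 Note: probe is a biotin-tagged antibody raised against NOTCH3 rather than NOTCH3 protein; score merges spot fluorescence near 667 nm with spot signal to noise.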 Particulars: higher = more signal.
A short description of experiment [14]: probe aNOTCH2 binding on compound microarray – biochemical, small-molecule microarray, 635/667 nm fluorescence, primary screen (AID 1121).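 Note: score merges feature fluorescence read at 667 nm with its signal to noise.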 Particulars: higher = more signal.
Experiment [15] deals with Carbonic anhydrase 2 (Homo sapiens) (UniProt P00918). Briefly: compounds binding carbonic anhydrase 2 – biochemical, small-molecule microarray, Alexa647-labelled CAII, profiling panel (AID 1122). Particulars: CAII-A647 binding fluorescence, higher = more signal.
Experiment [16] in a line: COS7 lysate on small-molecule microarray, probe aHis, 635 nm (AID 1123).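 Note: z-score combines 667nm fluorescence intensity with signal-to-noise per printed compound spot.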 The settings on record: COS7 cell lysate, fluorescence, higher = more signal.
The nature of experiment [17]: probe aLAP1 signal on lysate-treated microarray – cell lysate, small-molecule microarray, COS7 lysate, primary screen (AID 1124).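 Note: lysate comes from COS7 cells expressing LAP1 and is applied at 0.3 µg/mL; score merges spot fluorescence near 667 nm with signal-to-noise over triplicate slides.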 The settings on record: probe aLAP1, fluorescence, higher = more signal.
In experiment [18] the test system is Sam68 (KHDRBS1). Put plainly: compounds binding KHDRBS1 protein – biochemical, small-molecule microarray, 635 nm fluorescence, primary screen (AID 1125).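 Note: score merges 667 nm channel intensity with signal to noise over triplicate slides.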 The settings on record: higher = more signal.
In experiment [19] the test system is Chordin-like protein 2 (CHRDL2). Put plainly: compounds binding chordin-like 2 – biochemical, small-molecule microarray, 635 nm fluorescence, primary screen (AID 1126).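 Note: printed compound slides probed with Chrdl2 protein at 4 µg/mL for 1 h at 4 C; score merges 667 nm emission intensity with signal to noise over three replicate slides.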 The settings on record: fluorescence 635 nm, higher = more signal.
Experiment [20] addresses Concanavalin-A (Canavalia ensiformis) (UniProt P02866). Briefly: compounds binding concanavalin A lectin – biochemical, small-molecule microarray, Alexa647 label, 635 nm, artefact control for SMM control protein annotation, primary screen (AID 1127).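 Note: z combines 667 nm emission intensity with signal-to-noise across three replicate slides.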 Particulars: ConA-A647 binding fluorescence, higher = more signal.

Among the data in PubChem BioAssay are composite z-score, z-score and composite Z-score values, retold here.

The source made the active and inactive calls.

Torsin-1A-interacting protein 1 (Homo sapiens), sequence (Q5JTV8 whole entry, looked up): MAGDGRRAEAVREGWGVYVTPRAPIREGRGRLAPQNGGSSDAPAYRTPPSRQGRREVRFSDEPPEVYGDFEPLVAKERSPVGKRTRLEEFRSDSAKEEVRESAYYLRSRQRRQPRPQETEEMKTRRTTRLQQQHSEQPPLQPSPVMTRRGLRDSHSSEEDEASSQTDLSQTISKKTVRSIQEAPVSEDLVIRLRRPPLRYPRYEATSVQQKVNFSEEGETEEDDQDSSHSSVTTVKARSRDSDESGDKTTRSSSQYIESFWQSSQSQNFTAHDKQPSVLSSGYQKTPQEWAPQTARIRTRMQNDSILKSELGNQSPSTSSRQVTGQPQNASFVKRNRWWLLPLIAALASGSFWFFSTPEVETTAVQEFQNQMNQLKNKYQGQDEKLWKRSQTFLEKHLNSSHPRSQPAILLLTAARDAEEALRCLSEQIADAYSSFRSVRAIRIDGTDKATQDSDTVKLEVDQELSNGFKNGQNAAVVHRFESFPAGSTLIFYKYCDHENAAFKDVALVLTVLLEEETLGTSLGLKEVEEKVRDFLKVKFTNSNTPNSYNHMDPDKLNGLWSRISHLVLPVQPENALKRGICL
Albumin (Bos taurus), sequence (P02769 whole entry, looked up): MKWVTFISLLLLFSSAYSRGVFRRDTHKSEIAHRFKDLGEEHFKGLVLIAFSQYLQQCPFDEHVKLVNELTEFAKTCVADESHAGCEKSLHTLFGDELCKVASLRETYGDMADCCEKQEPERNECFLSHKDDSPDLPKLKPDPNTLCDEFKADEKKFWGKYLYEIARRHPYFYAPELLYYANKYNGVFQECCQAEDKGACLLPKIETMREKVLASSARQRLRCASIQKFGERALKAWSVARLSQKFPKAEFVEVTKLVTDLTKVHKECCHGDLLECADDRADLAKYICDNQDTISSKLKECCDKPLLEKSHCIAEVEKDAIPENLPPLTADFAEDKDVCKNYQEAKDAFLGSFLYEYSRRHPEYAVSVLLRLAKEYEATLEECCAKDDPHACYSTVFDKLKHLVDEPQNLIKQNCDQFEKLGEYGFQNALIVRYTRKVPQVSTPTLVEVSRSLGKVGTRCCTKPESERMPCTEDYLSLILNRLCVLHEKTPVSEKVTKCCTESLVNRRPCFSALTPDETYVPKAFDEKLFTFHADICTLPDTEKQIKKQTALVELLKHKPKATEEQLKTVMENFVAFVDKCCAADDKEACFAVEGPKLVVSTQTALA
Left-right determination factor 2 (Homo sapiens), sequence (O00292 whole entry, looked up): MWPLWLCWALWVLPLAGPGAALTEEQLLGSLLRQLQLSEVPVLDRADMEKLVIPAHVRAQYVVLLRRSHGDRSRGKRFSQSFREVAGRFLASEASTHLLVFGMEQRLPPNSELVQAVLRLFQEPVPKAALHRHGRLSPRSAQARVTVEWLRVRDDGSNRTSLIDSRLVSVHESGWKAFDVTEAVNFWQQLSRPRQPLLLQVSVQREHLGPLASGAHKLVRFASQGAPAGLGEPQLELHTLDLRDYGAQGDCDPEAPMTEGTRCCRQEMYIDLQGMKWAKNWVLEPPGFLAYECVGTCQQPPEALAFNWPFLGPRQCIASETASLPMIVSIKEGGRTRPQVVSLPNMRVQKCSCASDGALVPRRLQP
Concanavalin-A (Canavalia ensiformis), sequence (P02866 whole entry, looked up): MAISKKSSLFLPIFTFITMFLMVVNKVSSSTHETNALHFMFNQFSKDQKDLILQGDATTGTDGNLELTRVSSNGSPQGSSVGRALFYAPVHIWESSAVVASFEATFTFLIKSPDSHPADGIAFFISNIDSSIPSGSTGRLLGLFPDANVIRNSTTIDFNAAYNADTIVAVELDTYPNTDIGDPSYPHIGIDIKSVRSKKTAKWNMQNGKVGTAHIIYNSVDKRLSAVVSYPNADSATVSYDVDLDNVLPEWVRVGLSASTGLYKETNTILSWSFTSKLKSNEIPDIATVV
Alpha-bungarotoxin (Bungarus multicinctus), sequence (P60615 whole entry, looked up): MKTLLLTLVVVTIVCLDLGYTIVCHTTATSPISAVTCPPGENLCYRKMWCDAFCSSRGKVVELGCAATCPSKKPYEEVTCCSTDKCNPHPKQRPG

As for `O=C1OCCC=C[C@H]2OC34C=CCN(Cn5nnc6ccccc65)C(=O)[C@H]3N(CCCCCO)C(=O)[C@@H]4C12` (stereo not given in full), the composite z-score in [1] was -0.473; in experiment [3], -0.511; in experiment [4] it was -0.212; in experiment [5], 0.106; in experiment [6], -0.101; in [7], -0.0769. Further, the composite z-score was 0.0599 in experiment [8]; -1.1 in experiment [9]; -1.09 in experiment [10]; 0.428 in [11]; -0.193 in experiment [13]; -0.114 in experiment [14]. Also, the composite z-score is 0.87 in [15]; 0.121 in experiment [16]; 0.686 in experiment [17]; -0.464 in experiment [18]; -0.579 in [19]; -1.55 in experiment [20]. This compound also returned a z-score in experiment [2] of 0.204. The composite Z-score in experiment [12] was 0.266 (inactive).

Regarding `[N-]=[N+]=NCc1ccccc1[C@H]1OC(c2ccc(OCCCO)cc2)=N[C@@]1(Cc1ccccc1N=[N+]=[N-])C(=O)NCCN1CCOCC1`, the composite z-score in experiment [1] is 1.05; in experiment [3], 0.528; in [4], 1.19; in experiment [5] it was 0.305; in [6], 0.16; in experiment [7], 0.432. The composite z-score in [8] was found to be 2.06; in [9], 1.79; in experiment [10], 1.45; in experiment [11], 0.701; in experiment [13], 0.416; in experiment [14], 0.105. Further, the composite z-score in experiment [15] was 0.751; in [16], 2.32; in experiment [17], -0.0777; in [18] it was 1.29; in experiment [19], 0.263; in experiment [20], 1.14. Also, the z-score in experiment [2] is -2.34. In addition, the composite Z-score in experiment [12] is -0.514 (inactive).

As to `C[N+](C)(C)CCCCCCNC(=O)[C@@H]1C[C@@H]2C(=O)NCC(=O)N2[C@@H]1c1cccc(OCCO)c1`, the composite z-score in [1] was 0.891; in experiment [3], 0.695; in experiment [4] it was 0.21; in experiment [5], -0.359; in experiment [6] it was -0.18; in experiment [7], -0.333. For the same compound, the composite z-score in experiment [8] was -0.0317; in [9], 0.602; in experiment [10] it was 1.96; in [11], -0.205; in experiment [13] it was -0.0338; in experiment [14], -0.14. Besides, the composite z-score in [15] is 0.656; in experiment [16], 1.1; in experiment [17], -0.426; in experiment [18] it was 0.73; in experiment [19], 1.31; in experiment [20], 1.15. Also, the z-score in experiment [2] stood at 1.99. Also, the composite Z-score in [12] was 0.605 (inactive).

Turning to `COc1ccc([Si](C)(C)[C@@H]2[C@@H](CC(=O)N3Cc4ccccc4C[C@H]3CO)O[C@]3(C(=O)N(Cc4cccc(N5CCCCC5=O)c4)c4ccccc43)[C@H]2C)cc1`, the composite z-score is 1.09 in experiment [1]; 0.709 in [3]; 0.836 in experiment [4]; -0.219 in experiment [5]; -0.0585 in experiment [6]; 0.0557 in experiment [7]. The composite z-score was 0.228 in [8]; 1.11 in [9]; 1.9 in experiment [10]; -0.565 in experiment [11]; 0.0425 in experiment [13]; -0.133 in [14]. The composite z-score in experiment [15] is -0.0599; in experiment [16], 0.977; in [17], 0.426; in experiment [18] it was 1.29; in experiment [19], 1.28; in experiment [20] it was 1.13. In addition, in experiment [2], the z-score is -3.47. Besides, the composite Z-score in [12] was 0.436 (inactive).

Turning to `COCCOC(=O)N1C(=O)[C@@]2(c3cc(C#CCCO)ccc31)[C@H](C(=O)N1CCc3cc(OC)c(OC)cc3C1)[C@H]1C(=O)O[C@H](c3ccccc3)[C@H](c3ccccc3)N1[C@@H]2c1ccc(OCCO)cc1`, the composite z-score in experiment [1] is 1.32; in [3], 0.887; in experiment [4] it was 0.842; in experiment [5] it was 0.224; in [6] it was -0.0731; in experiment [7], -0.304. Besides, the composite z-score in experiment [8] was 0.299; in [9], 0.868; in experiment [10] it was 0.826; in experiment [11], 0.455; in experiment [13] it was 0.19; in experiment [14], -0.147. Moreover, the composite z-score in [15] is 0.476; in [16], 1.54; in experiment [17], 0.765; in [18], 1.3; in [19], 0.956; in [20] it was 1.09. For the same compound, the z-score in [2] is -1.32. Also, the composite Z-score in experiment [12] was 0.552 (inactive).

As for `CN(C)CCCCCCNC(=O)[C@@H]1C[C@@H]2C(=O)NCC(=O)N2[C@@H]1c1ccc(O)cc1`, the composite z-score in experiment [1] was 1.33; in experiment [3], 0.932; in [4], -1.53; in experiment [5] it was -1.89; in experiment [6], 0.0785; in [7], 0.46. The composite z-score in [8] was -0.213; in [9], 1.96; in experiment [10], 1.83; in experiment [11], -0.671; in experiment [13] it was 0.173; in experiment [14], -0.126. Moreover, the composite z-score was 0.683 in experiment [15]; 2.86 in experiment [16]; 0.328 in experiment [17]; 1.33 in experiment [18]; 1.4 in [19]; 1.21 in experiment [20]. The same compound displayed a z-score in experiment [2] of 0.589. The composite Z-score in experiment [12] was 2.25 (inactive).
